Bioassay records from PubChem.
nsP2pro primary – Primary qHTS for inhibitors of NSP2Pro chikungunya virus (CHIKV) | Polyprotein P1234 (Chikungunya virus (strain S27-African prototype)), Q8JUX6 | 31,000 tested, 1.1% active | FRET peptide cleavage, nsP2pro, fluorescence 1 h | Potency, µM (doses to about 24.9 µM), actives largely listed as inhibitors; also: nearly all actives have a fitted effect of over 60% in size
Target sequence (Q8JUX6 whole entry, looked up): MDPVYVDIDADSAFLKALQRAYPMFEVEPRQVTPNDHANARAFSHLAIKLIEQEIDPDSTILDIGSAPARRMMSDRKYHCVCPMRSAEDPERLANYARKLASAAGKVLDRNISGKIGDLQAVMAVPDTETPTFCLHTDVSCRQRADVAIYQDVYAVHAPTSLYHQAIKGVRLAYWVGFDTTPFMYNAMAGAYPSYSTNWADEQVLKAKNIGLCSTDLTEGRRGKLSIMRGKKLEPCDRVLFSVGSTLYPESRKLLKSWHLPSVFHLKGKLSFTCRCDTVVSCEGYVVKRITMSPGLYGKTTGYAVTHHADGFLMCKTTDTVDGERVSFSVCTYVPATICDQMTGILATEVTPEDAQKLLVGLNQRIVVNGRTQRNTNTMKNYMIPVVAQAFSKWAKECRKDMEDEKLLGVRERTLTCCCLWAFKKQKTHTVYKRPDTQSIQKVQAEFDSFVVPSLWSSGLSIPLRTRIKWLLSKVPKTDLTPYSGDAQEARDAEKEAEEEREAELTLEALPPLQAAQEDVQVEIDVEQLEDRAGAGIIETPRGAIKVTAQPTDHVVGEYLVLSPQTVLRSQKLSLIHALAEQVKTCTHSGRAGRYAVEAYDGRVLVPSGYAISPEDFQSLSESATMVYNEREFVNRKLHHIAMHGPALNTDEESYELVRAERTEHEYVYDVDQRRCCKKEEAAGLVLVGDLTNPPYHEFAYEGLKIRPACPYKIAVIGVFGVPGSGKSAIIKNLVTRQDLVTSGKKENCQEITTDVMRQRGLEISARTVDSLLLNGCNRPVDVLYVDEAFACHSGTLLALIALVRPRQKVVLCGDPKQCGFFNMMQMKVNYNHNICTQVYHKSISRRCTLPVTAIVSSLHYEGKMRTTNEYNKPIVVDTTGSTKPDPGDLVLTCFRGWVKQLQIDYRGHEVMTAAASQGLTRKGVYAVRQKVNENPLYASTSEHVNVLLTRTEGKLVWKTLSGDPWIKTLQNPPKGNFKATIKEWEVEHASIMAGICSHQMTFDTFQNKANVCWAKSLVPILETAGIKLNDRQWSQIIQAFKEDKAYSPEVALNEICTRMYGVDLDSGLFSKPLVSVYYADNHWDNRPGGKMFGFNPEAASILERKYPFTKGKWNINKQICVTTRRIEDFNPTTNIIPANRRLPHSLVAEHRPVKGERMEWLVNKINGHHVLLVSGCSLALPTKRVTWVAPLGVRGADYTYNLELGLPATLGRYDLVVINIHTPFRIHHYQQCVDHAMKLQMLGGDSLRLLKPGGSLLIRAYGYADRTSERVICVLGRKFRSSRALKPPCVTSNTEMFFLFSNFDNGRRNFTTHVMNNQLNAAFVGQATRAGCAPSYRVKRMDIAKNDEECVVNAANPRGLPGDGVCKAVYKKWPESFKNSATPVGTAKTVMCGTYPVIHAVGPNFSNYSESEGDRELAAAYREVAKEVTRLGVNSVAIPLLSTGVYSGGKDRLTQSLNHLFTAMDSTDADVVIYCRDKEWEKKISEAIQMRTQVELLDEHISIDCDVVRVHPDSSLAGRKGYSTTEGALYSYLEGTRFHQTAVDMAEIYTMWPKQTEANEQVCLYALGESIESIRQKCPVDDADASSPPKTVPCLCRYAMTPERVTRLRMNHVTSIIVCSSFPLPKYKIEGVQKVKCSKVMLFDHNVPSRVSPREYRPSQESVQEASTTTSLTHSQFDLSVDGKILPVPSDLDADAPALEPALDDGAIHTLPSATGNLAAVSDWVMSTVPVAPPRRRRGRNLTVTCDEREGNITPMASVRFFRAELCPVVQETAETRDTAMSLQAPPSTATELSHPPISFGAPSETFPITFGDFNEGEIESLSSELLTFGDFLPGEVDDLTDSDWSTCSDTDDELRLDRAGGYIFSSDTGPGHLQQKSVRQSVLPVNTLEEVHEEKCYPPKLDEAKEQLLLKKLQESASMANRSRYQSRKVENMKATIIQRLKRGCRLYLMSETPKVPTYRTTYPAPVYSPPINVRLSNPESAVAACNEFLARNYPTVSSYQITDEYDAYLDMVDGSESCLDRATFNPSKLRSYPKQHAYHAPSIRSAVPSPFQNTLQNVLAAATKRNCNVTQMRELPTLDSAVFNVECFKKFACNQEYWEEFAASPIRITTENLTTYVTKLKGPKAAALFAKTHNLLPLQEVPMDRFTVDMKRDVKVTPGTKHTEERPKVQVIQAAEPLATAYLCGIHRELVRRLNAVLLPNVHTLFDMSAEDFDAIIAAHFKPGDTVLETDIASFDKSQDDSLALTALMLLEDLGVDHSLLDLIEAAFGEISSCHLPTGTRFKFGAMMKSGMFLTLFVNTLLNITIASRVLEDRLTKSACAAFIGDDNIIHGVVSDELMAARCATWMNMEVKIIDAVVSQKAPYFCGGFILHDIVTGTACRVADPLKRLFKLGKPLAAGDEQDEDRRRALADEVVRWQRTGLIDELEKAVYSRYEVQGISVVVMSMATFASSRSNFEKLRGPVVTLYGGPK
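Purified recombinant nsP2pro (150 nM final) in 10 mM Tris-HCl pH 8.0 with 0.01% Tween 20 was preincubated 15 min at room temperature with compound (7 concentrations, up to 25 uM). FRET peptide 2 substrate (2.5 uM final) was then added; fluorescence was read after 1 h.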
nsP2 cell sec – Secondary cell base assay for inhibitors of NSP2Pro Chikungunya virus (CHIKV); shares compounds with nsP2pro primary; cell-based CHIKV nsP2 protease reporter assay; Potency, µM (doses to about 51.1 µM), actives largely listed as inhibitors; 450 tested, 10% active; AID 1964100, 2024; also: nearly all actives have a fitted effect of over 70% in size
CHIKV NSP2 FL – Selectivity profile for inhibitors of NSP2Pro chikungunya virus (CHIKV): Full length NSP2 enzyme counterscreen (CHIKV-NSP2); shares compounds with nsP2pro primary; Full-length CHIKV NSP2 protease enzymatic counterscreen; Potency, µM (titrated, usually from 50.7 µM), actives largely listed as inhibitors; 410 tested, 39% active; also: nearly all actives have a fitted effect of over 65% in size
Furin counterscr – Selectivity profile for inhibitors of NSP2Pro chikungunya virus (CHIKV): Human furin counterscreen. shares compounds with nsP2pro primary. Recombinant human furin enzymatic counterscreen, fluorogenic substrate. Potency, µM (series often up to 50.6 µM), hits mostly inhibitors. 410 tested, 6% active. AID 1964102, 2024
NS23 peptide cs – Selectivity profile for inhibitors of NSP2Pro chikungunya virus (CHIKV): Endogenous NS2/3 peptide Counterscreen; shares compounds with nsP2pro primary; Purified CHIKV nsP2 protease, endogenous NS2/3 peptide cleavage; Potency, µM (doses to about 51 µM), most hits filed as inhibitors; 410 tested, 34% active; also: nearly all actives have a fitted effect of over 55% in size
Papain counter – Selectivity profile for inhibitors of NSP2Pro chikungunya virus (CHIKV): Papain Counterscreen; purified papain protease activity, enzymatic inhibition; shares compounds with nsP2pro primary; 410 tested, 5% active; Potency, µM (top dose mostly 51 µM), hits mostly inhibitors; AID 1964104, 2024
nsP2pro confirm – Confirmatory qHTS for inhibitors of NSP2Pro chikungunya virus (CHIKV); shares compounds with nsP2pro primary; AID 1964105, 2024; Potency, µM (highest dose often 25.5 µM), most hits filed as inhibitors; CHIKV nsP2 protease enzymatic activity, qHTS; 410 tested, 43% active; also: nearly all actives have a fitted effect of over 75% in size
HCV NS3 4A cs – Selectivity profile for inhibitors of NSP2Pro chikungunya virus (CHIKV): NS34A-HCV Counterscreen | Potency, µM (top dose mostly 50.9 µM), usual class: inhibitors | shares compounds with nsP2pro primary | HCV NS3/4A protease biochemical counterscreen | AID 1964106, 2024 | 410 tested, 20% active; also: nearly all actives have a fitted effect of over 55% in size
A number is an active result; - = inactive; ? = inconclusive. Shown is part of a subset that was picked to be rich in hits. Calls follow the shape of the full dose curve.

SMILES | nsP2pro primary | others
C=C(CCO[C@@H]1O[C@H](CO)[C@@H](O)[C@H](O)[C@H]1O)C(=O)O | ? | nsP2 cell sec=-;CHIKV NSP2 FL=-;Furin counterscr=-;NS23 peptide cs=-;Papain counter=-;nsP2pro confirm=-;HCV NS3 4A cs=-
O=S1(=O)N=C(Oc2ccccc2Br)c2ccccc21 | -
O=C(Nc1cccc(F)c1)N1Cc2[nH]cnc2C[C@H]1c1nc(-c2ccncc2)no1 | -
Cc1ccc(-c2csc3ncnc(Sc4nnnn4C)c23)cc1 | -
O=C(COc1ccc(F)cc1)N1CCCN(c2cc(-c3ccc(Br)cc3)[nH]n2)CC1 | -
N#Cc1ccnc(N2C(=O)CC[C@H]2C(=O)N(c2cncc(F)c2)[C@H](C(=O)NC2CC(F)(F)C2)c2ccccc2Cl)c1 | ? | nsP2 cell sec=?;CHIKV NSP2 FL=-;Furin counterscr=-;NS23 peptide cs=-;Papain counter=-;nsP2pro confirm=-;HCV NS3 4A cs=?
O=C(/C=C/n1cnc(-c2cc(C(F)(F)F)cc(C(F)(F)F)c2)n1)NNc1cnccn1 | -
CCOc1ccc(-c2noc(CNC(=O)c3cc(-c4ccco4)[nH]n3)n2)cn1 | 0.79µM | nsP2 cell sec=?;CHIKV NSP2 FL=8.2µM;Furin counterscr=-;NS23 peptide cs=-;Papain counter=-;nsP2pro confirm=?;HCV NS3 4A cs=-
CSc1nc2c(c(=O)[nH]1)C(c1cccc(F)c1F)CC(=O)N2 (stereo not given) | -
CC(=O)OCC(=O)C1(O)CCC2C3CCC4=CC(=O)CCC4(C)C3C(=O)CC21C (stereo not given) | -
O=c1ncn(Cc2ccccc2)c2ccc(-c3cccnc3)nc12 | -
O=C(O)c1ccc2c(c1)C(=O)N([C@H](Cc1ccc([N+](=O)[O-])cc1)C(=O)O)C2=O | -
Cc1cc(OCCN(C)C)c(C)c2c1CC[C@@H]([C@H](C)C(=O)NCc1cccs1)C2 | -
COc1c2cc(c(O[C@@H]3O[C@H](CO)[C@@H](O)[C@H](O)[C@H]3O)c1OC)CCCCC(O)CCc1ccc(O)c-2c1 (stereo not given in full) | -
COc1ccc(C(=O)NC2CCN(c3ccnc4ccnn34)C2)cc1 (stereo not given) | -
CCCCNC(=O)CN1CCN(c2ncc(NC(=O)c3ccc(Cl)cc3)cc2C(=O)O)CC1 | ? | nsP2 cell sec=-;CHIKV NSP2 FL=14.6µM;Furin counterscr=-;NS23 peptide cs=-;Papain counter=-;nsP2pro confirm=-;HCV NS3 4A cs=-
CN1CCc2nc(C(=O)N[C@@H]3C[C@@H](C(=O)N(C)C)CC[C@@H]3NC(=O)C(=O)Nc3ccc(Cl)cn3)sc2C1 | ? | nsP2 cell sec=-;CHIKV NSP2 FL=-;Furin counterscr=-;NS23 peptide cs=-;Papain counter=-;nsP2pro confirm=-;HCV NS3 4A cs=-
COCCN1C(=O)CO[C@H]2CN(c3ncccn3)C[C@H]21 | 7.94µM | nsP2 cell sec=-;CHIKV NSP2 FL=33.5µM;Furin counterscr=?;NS23 peptide cs=?;Papain counter=-;nsP2pro confirm=16.3µM;HCV NS3 4A cs=?
COc1cccc(C2N=C(Nc3nc4ccccc4o3)NC3=C2C(=O)CCC3)c1 (stereo not given) | -
O=C(Cc1ccccn1)NCCNC(=O)c1ccc(-c2cccc(C(F)(F)F)c2)cc1 | -
O=S(=O)(Nc1ccc2ccccc2c1)c1ccc(NCc2cccc(Cl)c2O)cc1 | -
Cc1nccn1CC1CCc2c(c3ccccc3n2C)C1=O (stereo not given) | -
N#Cc1ccc(-c2ccc(CNc3ccc(N4CCC(C#N)CC4)cc3)o2)cc1 | 10µM | nsP2 cell sec=?;CHIKV NSP2 FL=?;Furin counterscr=-;NS23 peptide cs=?;Papain counter=-;nsP2pro confirm=?;HCV NS3 4A cs=2.59µM
C#CCOc1cc(C2=Nn3c(nnc3-c3ccc(OCC(C)=O)cc3)SC2)ccc1OC | -
COc1cccc(-n2cnc3cc(C(=O)N4CCCCC4)ccc32)c1 | -
SMILES | nsP2pro primary | others
CC(=O)OCC1=C(C(=O)O)N2C(=O)[C@@H](NC(=O)CC#N)[C@H]2SC1 | -
CCOC(=O)c1ccc(NC2CCCCC2)c(N)c1 | -
CC1=CC(=O)C[C@H]2[C@@H]1CC[C@@H](C)[C@]21CO[C@H](c2ccoc2)C1=O | ? | nsP2 cell sec=-;CHIKV NSP2 FL=-;Furin counterscr=-;NS23 peptide cs=-;Papain counter=-;nsP2pro confirm=-;HCV NS3 4A cs=-
CN(CC(=O)NCc1ccc(F)cc1)S(=O)(=O)c1ccc2[nH]c3c(c2c1)CCCC3 | -
Cc1ccc(CS(=O)(=O)c2ncc(Cl)c(C(=O)Nc3nc4ccc(F)cc4s3)n2)cc1 | -
O=C(Nc1cccc(Nc2cc(Nc3cccc(C(F)(F)F)c3)ncn2)c1)C1CC1 | -
O=C(NCc1ccccc1)c1nc(S(=O)(=O)Cc2ccc(F)cc2)ncc1Cl | 7.57µM | nsP2 cell sec=0.461µM;CHIKV NSP2 FL=11.6µM;Furin counterscr=-;NS23 peptide cs=5.17µM;Papain counter=-;nsP2pro confirm=3.57µM;HCV NS3 4A cs=?
O=C1CCCC2=C1C(c1[nH]ncc1Cl)NC(=NCc1ccccn1)N2 (stereo not given) | -
O=[N+]([O-])c1ccc(S(=O)(=O)Nc2cnc3ccccc3c2)cc1 | 6.3µM | nsP2 cell sec=-;CHIKV NSP2 FL=-;Furin counterscr=-;NS23 peptide cs=-;Papain counter=-;nsP2pro confirm=-;HCV NS3 4A cs=-
CCCNC(=O)N1CCC2(CC1)N(c1ccccc1)C(=O)CS2=O (stereo not given) | -
Cc1cnc(-c2ccccc2C(C)C)nc1N(C)Cc1ccc(-c2cccnc2)cc1 | -
Cc1cccc(C(=O)Nc2ccc3oc(-c4cccc5c(Br)cccc45)nc3c2)c1 | -
COc1ccc2[nH]c(C[C@@H]3C[C@@H](C(C)C)[C@H](CNC(=O)c4cccnc4)C=C3C)nc2n1 | -
Fc1ccccc1-c1nc(NCc2ccc(-c3cccnc3)cc2)c2ccccc2n1 | -
CNc1cc(C2CC(NS(=O)(=O)c3ccc(Cl)s3)C2)nc(N)n1 (stereo not given) | -
Clc1ccc(CCCOCCCN2CCCCC2)cc1 | -
O=C1CC(c2c(F)cccc2Cl)c2c(ccc3ccccc23)N1 (stereo not given) | -
